Only some compounds are listed: those with a hit (about 18% of all), similar ones and a draw of the others.
IL1B secr inh = inflammasome signaling inhibition, IL-1 beta readout. THP-1 LPS/ATP IL-1B secretion, AlphaLISA, 16 h; stronger effect = lower value. activity change, % at 57.5 µM. 360,000 compounds, 4.7% hits; in the data active = activity change below about -50%; inconclusive = mostly about -30% to -49%; note: % is set by controls: 0 for no effect and ±100 for the full control effect
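THP-1 cells pretreated 1 hr with compounds (up to 57.5 uM final), then stimulated with LPS (250 ng/mL final) plus ATP (1.25 mM final); secreted IL-1B measured by AlphaLISA after 16 hr, decreased signal indicating inhibition.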
TGFb SMAD3 inh = inhibitors of TGF-b signaling. HepG2 CAGA-GFP TGF-b/SMAD3 reporter, GFP fluorescence, 18 h; TGF-beta stimulated, 500 pg/mL final. Potency, µM (top dose mostly 46.1 µM), for the others: at the highest dose activity, negative = inhibition, most hits filed as inhibitors. 410,000 compounds, 1.2% hits. AID 588855; note: potency is the fitted concentration of half-maximal effect; % is set by controls: 0 for no effect and ±100 for the full control effect; nearly all actives have a fitted effect of over 65% in size
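Read-out: total well GFP (ex488/em500-530) summed from mean per-cell fluorescence. Cells: HEPG2 CAGA-GFP, 1% FBS DMEM, 18 h at 37 degrees C with 500 pg/mL final TGF-beta. Unstimulated wells served as the full-inhibition control; stimulated DMSO wells = 0%.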
HepG2 tox = counter-screen for TGF-b inhibitors: cytotoxicity in HepG2 cells | HepG2 CAGA-GFP viability, ATP luminescence, 18 h | 410,000 compounds, 0.76% hits | Potency, µM (top dose mostly 46.1 µM), for the others: top-dose activity change, negative = cytotoxicity, usual class: cytotoxic; note: potency is the fitted concentration of half-maximal effect
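CellTiter-Glo luminescence gave cytotoxicity after 18 hours at 37 degrees C. The cells were HepG2 CAGA-GFP in 1% FBS DMEM, stimulated with 500 pg/mL TGF-beta after compound addition. %Activity was normalised to no-cell wells (complete cell-killing) and DMSO (no toxicity), and curves were fitted and classified.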
TDP1 cell CPT = growth inhibition of DT40 Tdp1-/-;hTDP1 cells with camptothecin (screen for TDP1 inhibitors); chicken DT40 Tdp1-/-;hTDP1 cells + 20 nM CPT, ATP luminescence, 48 h; Potency, µM (titrated, usually from 46.2 µM), inactives show top-dose activity change, negative = growth inhibition, actives largely listed as inhibitors; 420,000 compounds, 12% hits; note: potency is the fitted concentration of half-maximal effect; % is set by controls: 0 for no effect and ±100 for the full control effect; nearly all actives have a fitted effect of over 55% in size
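Chicken DT40 Tdp1-/- cells complemented with human TDP1, 400 cells/well, exposed to compounds plus 20 nM camptothecin for at least 48 h at 37 C; viability read as ATP content by CellTiter-Glo luminescence.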
TDP1 inh = inhibitors of human tyrosyl-DNA phosphodiesterase TDP1; 350,000 compounds, 0.28% hits; recombinant TDP1, AlphaScreen DNA substrate cleavage; Potency, µM (doses to about 130 µM), inactives show at the top dose activity change, negative = inhibition, usual class: inhibitors; note: potency is the fitted concentration of half-maximal effect; % is set by controls: 0 for no effect and ±100 for the full control effect; nearly all actives have a fitted effect of over 40% in size
Target sequence (Q9NUW8 whole entry, looked up): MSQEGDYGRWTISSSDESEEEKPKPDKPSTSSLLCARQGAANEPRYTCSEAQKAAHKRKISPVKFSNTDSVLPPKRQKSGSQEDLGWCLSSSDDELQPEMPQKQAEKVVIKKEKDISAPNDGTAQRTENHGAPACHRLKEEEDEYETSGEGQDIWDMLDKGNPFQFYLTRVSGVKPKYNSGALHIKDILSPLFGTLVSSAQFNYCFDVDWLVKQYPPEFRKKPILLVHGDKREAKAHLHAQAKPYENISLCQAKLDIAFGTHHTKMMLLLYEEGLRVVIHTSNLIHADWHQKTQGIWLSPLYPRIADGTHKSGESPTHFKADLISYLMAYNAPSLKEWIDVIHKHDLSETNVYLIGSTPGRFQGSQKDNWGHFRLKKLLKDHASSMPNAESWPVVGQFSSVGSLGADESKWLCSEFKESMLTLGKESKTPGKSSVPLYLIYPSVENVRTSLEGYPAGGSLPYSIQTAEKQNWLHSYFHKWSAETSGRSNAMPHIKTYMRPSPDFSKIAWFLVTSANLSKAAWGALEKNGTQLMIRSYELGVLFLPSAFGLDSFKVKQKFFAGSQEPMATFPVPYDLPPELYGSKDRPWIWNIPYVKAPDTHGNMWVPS
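Recombinant human Tdp1 (E. coli-expressed, 1 nM final) preincubated with compounds 15 min at room temperature, then 5'-biotin/3'-phosphotyrosine-FITC DNA substrate (15 nM final) added for 5 min. AlphaScreen beads (10 ug/ml final) added 10 min; cleavage lowers signal.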
TDP1 cell noCPT = qHTS for Inhibitors of human tyrosyl-DNA phosphodiesterase 1 (TDP1): qHTS in cells in absence of CPT. DT40 Tdp1-/- hTDP1 cells, no CPT, ATP luminescence, 48 h. Potency, µM (series often up to 46.2 µM), for the others: at the top dose activity change, negative = growth inhibition, usual class: inhibitors. 420,000 compounds, 15% hits; note: potency is the fitted concentration of half-maximal effect; % is set by controls: 0 for no effect and ±100 for the full control effect; nearly all actives have a fitted effect of over 55% in size
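Stably hTDP1-transfected Tdp1-null chicken DT40 cells were treated with library compounds minus camptothecin and grown for at least 48 hr at 37 °C, after which cellular ATP was quantified by luminescence.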
Starred values were filed as active, the others as inactive; ? = inconclusive; nt = no result given; [ ] = remark or other dose. Unless noted, calls come from the whole dose curve; as a rule, active = well fitted curve in the direction sought with a large enough effect; inconclusive = small, poorly fitted or top-dose-only effect, or another doubt; inactive = no such curve, though single readings can be large; an effect the other way counts as inactive or inconclusive.

SMILES	IL1B secr inh	TGFb SMAD3 inh	HepG2 tox	TDP1 cell CPT	TDP1 inh	TDP1 cell noCPT
CN(C)S(=O)(=O)N(CC(=O)NCCSCc1c(F)cccc1Cl)c1ccccc1	nt	0.9%	-17.8%	nt	1.1%	nt
O=S(=O)(c1cnc(Cl)c(Cl)c1)N1CCCc2ccccc21	-101.2*	-19.4%	-5.8%	18.4µM*	2.7%	16.4µM*
Cc1csc(SCC(=O)c2cc(C)n(Cc3cccs3)c2C)n1	-0.8	-26.8%	-18.2%	18.4µM*	11.2%	-77.9%
Cc1ccc(S(=O)(=O)c2cc(OC(=O)c3ccco3)ccc2OC(=O)c2ccco2)cc1	4.2	-12.9%	-5.8%	?	0.0%	16.4µM*
CC1CCN(CCCCOc2ccccc2F)CC1	-6.5	-4.7%	-22.0%	?	nt	14.6µM*
COC(=O)CNC(=O)C1CCN(S(=O)(=O)c2cnc[nH]2)CC1	-8.3	-0.6%	3.9%	1.1%	1.1%	10.0%
Cc1c(NC(=O)/C(C#N)=C/c2ccc(-c3ccc(Cl)c(Cl)c3)o2)c(=O)n(-c2ccccc2)n1C	-51.9*	?	-26.3%	18.4µM*	1.8%	13µM*
Cc1ccc(C(=O)Nc2cccc(C(F)(F)F)c2)cc1NC(=O)c1nccnc1N	73.8	2.9%	1.4%	-14.9%	-2.4%	-7.0%
CC(=O)OCc1ccco1	nt	nt	nt	nt	-0.3%	nt
Cc1ccc(NC(=O)NCc2ccccn2)c(C)c1	-1.7	-3.7%	-3.3%	0.4%	2.7%	11.3%
COc1cc(/C=N/Nc2nc(N3CCCC3)nc(N3CCCC3)n2)ccc1OCc1ccccc1F	-13.0	0.0%	-20.1%	16.4µM*	7.1%	20.6µM*
CCCN1CCC2(CC1)C(C#N)=C(N)Oc1c2sc2nc(C)cc(C)c12	-2.7	17.0%	-18.2%	?	5.9%	?
Cc1ccc(-n2nc(C)c3c(C)cc(=O)n(CC(=O)NCc4ccc(OC(C)C)cc4)c32)cc1	nt	-7.5%	-19.1%	-14.6%	9.7%	-10.6%
COc1cc2ccccc2cc1C(=O)Nc1cccc(-c2nc3cc(C)c(C)cc3o2)c1	nt	-18.6%	-35.3%	?	1.3%[12.3 µM]	14.6µM*
CC1(C)CC(=O)C2=C(C1)OC(N)=C(C#N)C2c1cn(-c2ccccc2)nc1-c1ccc(F)cc1 (stereo not given)	?	?	-21.0%	14.6µM*	4.4%	?
Cc1ccc(SCc2cc(=O)[nH]c(Nc3nc(C)c4ccc(C)cc4n3)n2)cc1	22.2	?	11.5%	?	3.5%	?
COc1cccc2c1nc(C)c1cc(C)oc12	-2.0	-4.8%	-14.2%	-24.1%	6.7%	?
CCn1c(SCC(=O)N2CCOCC2)nc2c(c1=O)SC(C)C2 (stereo not given)	-5.3	?	-6.4%	-21.3%	0.0%	?
Cc1ccc(Cn2c(SCc3ccc(C(=O)NC4CCCCC4)cc3)nc3ccncc32)cc1	nt	?	-29.3%	?	7.8%	20.6µM*
O=C(NCc1ccc2c(c1)OCO2)C1CCN(S(=O)(=O)c2ccc(Br)s2)CC1	-14.8	-10.0%	-9.8%	-22.3%	3.6%	20.6µM*
CCOCCCn1c(SCC(=O)Nc2ccc(C)cc2)nc2ccccc2c1=O	nt	-23.1%	-22.4%	16.4µM*	1.5%	14.6µM*
Cc1ccccc1NCC(=O)Nc1cc(S(=O)(=O)N2CCCCC2)ccc1C	-24.7	-17.8%	3.6%	?	2.2%	20.6µM*
O=C(N/N=C/c1cn(Cc2ccccc2)c2ccccc12)c1cc(O)cc(O)c1	?	1.3%	-17.4%	-13.7%	-14.5%	2.4%
Cc1ccc(C2CC(=O)Oc3ccc(O)cc32)cc1 (stereo not given)	nt	nt	nt	nt	-1.0%[234 µM]	nt
Cc1cc(O)c(C(C)C)cc1N=Cc1ccccc1[N+](=O)[O-]	-14.8	3.9%	-3.6%	5.17µM*	nt	3.26µM*
SMILES	IL1B secr inh	TGFb SMAD3 inh	HepG2 tox	TDP1 cell CPT	TDP1 inh	TDP1 cell noCPT
CCOc1ccc2oc(C(=O)N(C)CC(=O)Nc3ccc(OCC)c(OCC)c3)c(C)c2c1	-6.4	-7.3%	0.0%	?	-6.9%[0.505 µM]	18.4µM*
CCCN(CCC)c1nc(N(CCC)CCC)[nH]c(=O)n1	13.3	5.3%	-9.6%	23.1µM*	5.4%	18.4µM*
COc1ccc(N2C(=O)CC(N3CCN(c4ccc(Cl)cc4)CC3)C2=O)cc1 (stereo not given)	-50.6*	-3.0%	-6.6%	1.7%	nt	10.9%
CC(C)(C)OC(=O)N1CCN(C(=O)[C@H](Cc2ccc(O)cc2)n2cc(CCO)nn2)CC1	3.5	8.2%	5.1%	-12.1%	1.3%	-2.2%
Fc1ccc(Nc2nc(Oc3ccccc3F)nc(N3CCCC3)n2)cc1	-52.6*	?	-15.6%	-28.2%	9.3%	?
CCOC(=O)C1=C(c2ccccc2)N=c2s/c(=C\c3ccc(O)cc3)c(=O)n2C1c1cccs1 (stereo not given)	-78.4*	?	-89.3%	11.6µM*	4.0%	16.4µM*
Cc1ccc(OCCCSc2nc(-c3ccc(C(C)(C)C)cc3)nc3cc(=O)[nH]n23)cc1C	nt	?	-25.0%	?	0.0%	25.9µM*
CC1CCCCC1NC(=O)/C(C#N)=C/c1ccccc1F (stereo not given)	-101.2*	?	-71.4%	-103.8%	3.5%	-100.0%
CCCC(=O)N1CCN(c2ccc(NC(=O)C(C)(C)C)cc2)CC1	8.3	28.7%	2.5%	13.2%	-3.9%	-12.0%
Cc1cccc(NS(=O)(=O)c2cc(C(=O)N3CCCCCC3)ccc2C)c1	-9.3	-3.2%	-13.5%	-26.8%	5.4%	?
COc1ccc(NS(=O)(=O)c2ccc(C)c(C(=O)NCc3ccccc3CN3CCCC3)c2)cc1	-6.6	-12.0%	-2.9%	?	nt	?
CCNC(=O)C(=O)Nc1ccc2c(c1)N(S(=O)(=O)c1cccs1)CCC2	21.0	-3.6%	-4.5%	?	0.3%	?
O=C(Nc1cc(Sc2ccccn2)cc([N+](=O)[O-])c1)c1ccc([N+](=O)[O-])cc1	-75.7*	?	-32.5%	?	8.6%	2.06µM*
Cc1cc(C)n(-c2nc(C)c(C)c(=O)n2CC(=O)Nc2ccc([N+](=O)[O-])cc2)n1	nt	7.9%	10.1%	?	2.6%	20.6µM*
